The full list was thinned out, with hits kept by preference.
Tg IFNy HTS – T. gondii growth inhibition with IFN-gamma, primary screen, cell-based; Toxoplasma gondii growth in IFN-gamma-treated host cells; stronger effect = lower value; activity change, negative = inhibition, % (test concentration not listed); actives 3.8% (n = 69,000); AID 1259416, 2018; in the data active = activity change below about -70%, passing the limit was not always enough;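 note: host cells are HeLa cells infected with Toxoplasma gondii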
Active calls of the source: *; i = inactive; ! = repeats disagree.

SMILES | Tg IFNy HTS
COc1ccccc1-c1cc(NC(=O)c2nnn(-c3ccc(Cl)cc3)c2C)n(C)n1 | -78.0*
O=C(CC1CC1)N1CC2(C1)[C@H](c1ccccc1)[C@H](CO)N2Cc1ccccn1 | 73.2
COc1cccc(-c2nn(-c3ccccc3)cc2CN2CCC(CN3CCOCC3)CC2)c1 | -10.1
O=C(O)c1cccc(CC2CCN(C(=O)Cc3cccnc3)CC2)c1 | -50.9
CCn1c(-c2cc(NC(=O)c3ccncc3)n[nH]2)cc2c(OC)cccc21 | -103.0*
Cc1ccccc1NC(=O)c1ccc2ccc(N3CCN(C)CC3)n2c1 | -2.1
CCCC(=O)N1CCCC1c1ncc(C(=O)Nc2ccccc2OC)c(C)n1 (configuration not stated) | -7.9
O=C(Nc1cccc2ccccc12)N1CCOCC1 | 180.6
Cc1cccc(S(=O)(=O)N2CCOCC3(CCN(C)C3)C2)c1 (configuration not stated) | -1.1
Cc1ccccc1NC(=O)Cn1c(=O)cc(C(=O)N2CCOCC2)c2ccccc21 | 12.2
CNC(=O)c1ccccc1Nc1nc(Nc2ccc3c(c2OC)CCC[C@H](N2CCN(CCO)CC2)C3)ncc1Cl | -75.4*
CCc1ccc(Nc2nc(C(=O)NCc3ccc(OC)cc3OC)nc3ccccc23)cc1 | -47.1
CC(C)(C)c1ccc(NC(=S)NCCc2ccncc2)cc1 | -11.8
COc1ccccc1Cn1ncc2c1CCCC2NC(=O)c1cc(-c2cccs2)no1 (configuration not stated) | -76.7*
O=C(Cc1ccc(F)cc1)N1CCC2(CC1)Nc1ccc(Cl)cc1-n1cccc12 | -59.4
O=c1cc(CSc2nc3ccccc3o2)[nH]c2nc3ccccc3n12 | -97.2*
COc1ccc(-n2ncc3c(NC4CCCCCCCCCCC4)ncnc32)cc1 | -38.6
COc1cccc(C#Cc2ccc3c(c2)O[C@H](CN(C)C(=O)CN2CCOCC2)[C@H](C)CN([C@H](C)CO)S3(=O)=O)c1 | 5.8
Cc1nc(NC(=O)c2cc3cc(Br)ccc3oc2=O)sc1C | 39.4
Cc1nc2cc(-c3ccccc3)sc2c(=O)n1N | -107.1*
COc1ccc2oc(C)c(C(=O)Nc3ccc(OCC(=O)N4CCCC4)cc3)c2c1 | 17.2
COc1cccc(CN2CCc3nc(SCc4nc(-c5ccc(C)cc5)oc4C)[nH]c(=O)c3C2)c1 | 2.4
COCC(=O)N1CCC2(CCC(=O)N2CCN2CCCC2)CC1 | 52.6
COCCC(=O)c1cc(-c2ccn(-c3ccccc3)n2)n2ccccc12 | 88.6
Cc1ccccc1NC(=O)c1c(O)c2cccnc2n(-c2ccc(F)cc2)c1=O | 126.4
SMILES | Tg IFNy HTS
O=C(Cn1cccc1-c1nc(-c2ccccc2)cs1)N1CCC(N2CCCCC2)CC1 | -2.3
COc1cccc(OCc2cc(C(=O)NC[C@H]3CCCN3)n[nH]2)c1 | 4.4
Cc1ccc(Nc2nc(C(=O)NCCC(C)C)nc3ccccc23)cc1 | -87.2*
COCCC(=O)N1CCC(C2Nc3ccccc3S(=O)(=O)N2)CC1 (configuration not stated) | 13.9
O=C(NOCCO)c1cc(CN2OCCCC2=O)c(F)c(F)c1Nc1ccc(I)cc1F | 8.7
COc1cc(-c2cccc(-n3cccn3)c2)ccc1NC(C)=O | 77.3
CCOc1ccccc1-c1noc(-c2c(O)c3ccccc3n(C)c2=O)n1 | -9.2
Cc1cnc(C(=O)N2C[C@H]3CN(Cc4cccc(C)n4)C(=O)[C@@H]3C2)cn1 | -4.7
Cc1cccc(N2CCn3c(Cn4cncn4)cnc3C2C)n1 (configuration not stated) | 0.7
CNc1nc(C2CCN(C(=O)c3c(C(C)C)noc3C)CC2)nc2c1CN(C(C)=O)CC2 | 15.5
O=C(NCC(F)(F)F)c1c2c(-c3ccccc3)ncnc2n2ccccc12 | -9.8
C[C@@H]1CN([C@@H](C)CO)C(=O)c2cc(NS(=O)(=O)c3cn(C)cn3)ccc2O[C@@H](C)CCCCO[C@@H]1CN(C)C(=O)Nc1ccc(C(F)(F)F)cc1 | 45.5
CC(C)c1ccc(NC(=O)Cn2ncc3c(N4CCN(c5ccccn5)CC4)ncnc32)cc1 | -43.3
CCN(CC)C(=O)CSc1nnc2c(n1)[nH]c1ccc(C)cc12 | 3.5
Cc1ccccc1CN1CC2CN(C(=O)Nc3ccccc3)CC21 (configuration not stated) | -52.7
Cc1ccc(C)c(-c2nc(CSc3nc4c(=O)[nH]cnc4n3-c3ccccc3)c(C)o2)c1 | -79.9*
CN(C)CCNC(=O)c1cc2c(s1)CCN2C(=O)C1CC1 | 2.4
O=C(NCc1ccccc1)c1c(O)c2cccnc2[nH]c1=O | 7.7
CC1CCN(c2ncnc3c2cnn3CC(=O)Nc2ccc(Cl)cc2F)CC1 | 81.7
Cc1cccc(-c2nc(C)c(CCNS(=O)(=O)c3ccccc3F)s2)c1 | i
CCOc1ccccc1-c1nc(Cn2c(=O)c3cccnc3n(-c3ccccc3)c2=O)c(C)o1 | -14.0
Clc1ccccc1-c1nnc(Cc2cc(Br)sc2Br)o1 | -90.2*
Cc1nc(-c2cc(C(=O)NCCN(C)C)c3ccccn23)cn1-c1nccs1 | 21.4
CC(C)(C)c1ccc(-c2noc(CSc3ccccn3)n2)cc1 | 178.3
CC(C)NC(=O)N1Cc2nccn2CC(COc2cccnc2)C1 (configuration not stated) | 8.8
SMILES | Tg IFNy HTS
CN1CCCC(CN2c3ccccc3Sc3ccccc32)C1 (configuration not stated) | 16.3
Cc1cc(=O)c2cc(Cl)ccc2s1 | 58.7
COc1ccc(CCNc2ncnc3c2cnn3-c2ccccc2)cc1OC | 21.2
FC(F)(F)c1ccnc(NCCNc2ncccc2C(F)(F)F)n1 | 49.3
CCC(=O)N1CCC2(CC1)C(=O)Nc1ccc(C(=O)NC3CC3)cc12 | 3.0
O=C(C1CCOCC1)N1CCO[C@H]2[C@H]1CC[C@H]2Oc1ncccc1F | -23.6
OCCOCCN1CCN(C(c2ccccc2)c2ccc(Cl)cc2)CC1 (configuration not stated) | -96.9*!
O=C(O)CNS(=O)(=O)c1ccc(-c2ccccc2)cc1 | -3.4
CNC1(c2ccc(OC)cc2)Oc2ccccc2C(C#Cc2ccccc2)=C1C (configuration not stated) | -106.6*
COc1ccc(-c2cc(-c3c(O)ccc4ccccc34)[nH]n2)cc1OC | 44.6
CC(C)c1ccc(NC(=O)c2csc(Cc3c(Cl)cccc3Cl)n2)cc1 | -84.4*
COCC1CCCN(C(=O)c2ccc(-c3cnn(C)c3)nc2)C1 (configuration not stated) | -51.4
CC(C)(C)c1ccc2cc(C#N)c(C#N)cc2c1 | -80.0*
COc1ccc2[nH]c(CNC(=O)c3cc(NC(C)=O)ccc3Cl)cc2c1 | 0.4
Cc1cccc(N2CCC3(CC2)Cc2ccccc2CNC3=O)n1 | -36.6
CS(=O)(=O)NCC1CCN(C2CSCCSC2)C1 (configuration not stated) | 38.2
Cc1cc(NC(=O)CSc2nnc3n(Cc4ccccc4)c4ccccc4n23)no1 | -1.6
CCc1cccc(C)c1NC(=O)C1=C(C)C(=O)OC12CCN(CC)CC2 | 152.8
CCCC(=O)N1CCc2c([nH]c3ccccc23)C1c1cccc(OCC)c1 (configuration not stated) | 496.6
CN(C)CC(=O)N1CCCn2cnc(CNc3ncccn3)c2C1 | 13.5
COc1ccc(-c2cc(=S)sc(N)c2C#N)cc1OC | 64.5
Cn1cc(CN2CCCC23CCN(S(C)(=O)=O)CC3)cn1 | -34.0
CC(C)N1CCNC(=O)C1CC(=O)N(C)Cc1ccccc1CN1CCCC1 (configuration not stated) | -1.0
COc1ccc(-c2cc(N)nc3[nH]ccc23)cc1C | -77.8*
COCC1CCCN(C(=O)c2ccc(-c3cccnc3)nc2)C1 (configuration not stated) | 3.7
CCSc1nc2c(c(=O)n1C)C1(CCCCC1)Cc1ccccc1-2 | -73.3*

Screening data from PubChem.
